The record followed here is PubChem BioAssay (NCI).

Compounds without any hit were thinned out: in the full panel of roughly 83,000, 20% have a hit.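 Negative percent growth values reflect cell death: -40 means 40% of the cells present at the start died, and -100 means all died.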 Unmarked numbers belong to inactive results. Activity calls are given as the source filed them. Rule for the calls: active = growth percent below 10; inactive = the rest.

Some test systems named below: SK-MEL-2 melanoma; EKVX NSCLC; SN12C renal; UO-31 renal; TK-10 renal; ACHN renal; CAKI-1 renal; A498 renal; MOLT-4 leukemia; SR leukemia; RPMI-8226 leukemia; OVCAR-8 ovarian; OVCAR-5 ovarian; OVCAR-4 ovarian; SK-OV-3 ovarian; IGROV1 ovarian; OVCAR-3 ovarian; HS 578T breast; NCI/ADR-RES ovarian.
What all share (assay): NCI-60 one-dose screen, 48 h (100 = growth as untreated, 0 = no growth, -100 = all killed)
Common to all, as to conditions: 10 µM unless noted

For `Fc1c[c-]c(-c2ccccn2)c(F)c1.[CH3-].[Pt+2].c1ccc(P(C[PH+](c2ccccc2)c2ccccc2)c2ccccc2)cc1`, the growth in the experiment on SK-MEL-2 melanoma was -39% (active); in the experiment with EKVX NSCLC, -12% (active); in the experiment on SN12C renal it was -32.2% (active); with UO-31 renal, -98.2% (active); with TK-10 renal, -30.5% (active); in the experiment with ACHN renal, -100% (active). Also, the growth with CAKI-1 renal was -73.8% (active); in the experiment on A498 renal, -79.3% (active); in the experiment on MOLT-4 leukemia it was 0% (active); with SR leukemia, 1.65% (active); in the experiment on RPMI-8226 leukemia, -13.2% (active); in the experiment on OVCAR-8 ovarian it was 7.36% (active). Further, the growth was -34.5% (active) in the experiment with OVCAR-5 ovarian; -19.3% (active) in the experiment on OVCAR-4 ovarian; 9.11% (active) in the experiment with SK-OV-3 ovarian; -22.2% (active) in the experiment on IGROV1 ovarian; -74.9% (active) in the experiment with OVCAR-3 ovarian; -5.48% (active) in the experiment with HS 578T breast. In the experiment with NCI/ADR-RES ovarian, the growth was 49.8%.
As to `CCN(CC)c1nc(SCC(=O)Nc2nc3ccc(C)cc3s2)nc(-c2ccccc2)c1C#N`, the growth was 92% with SK-MEL-2 melanoma; 81% in the experiment on EKVX NSCLC; 94% in the experiment on SN12C renal; 68.8% with UO-31 renal; 94.6% in the experiment on TK-10 renal; 94.8% in the experiment with ACHN renal. For the same compound, the growth is 75.4% with CAKI-1 renal; 81% with A498 renal; 79.7% with MOLT-4 leukemia; 2.23% (active) in the experiment with SR leukemia; 61.4% with RPMI-8226 leukemia; 89.5% in the experiment with OVCAR-8 ovarian. Further, the growth in the experiment on OVCAR-5 ovarian was 77.4%; with OVCAR-4 ovarian it was 80.7%; in the experiment on SK-OV-3 ovarian, 93.7%; with IGROV1 ovarian it was 65.7%; in the experiment on OVCAR-3 ovarian, 93.2%; in the experiment on HS 578T breast it was 83.4%. In addition, the growth in the experiment with NCI/ADR-RES ovarian is 96.4%.
For the compound `CC1(C)CC[C@]2(C(=O)N3CCOCC3)CC[C@]3(C)C(=CC[C@@H]4[C@@]5(C)CC[C@H](OC(=O)c6cccnc6)C(C)(C)[C@@H]5CC[C@]43C)[C@@H]2C1`, the growth in the experiment with SK-MEL-2 melanoma is 84.4%; in the experiment on EKVX NSCLC it was 88.2%; with SN12C renal, 74.4%; in the experiment on UO-31 renal, 62.9%; in the experiment on TK-10 renal it was 83%; in the experiment on ACHN renal, 45.3%. In addition, the growth is 40.1% in the experiment on CAKI-1 renal; 70.3% in the experiment on A498 renal; 49% in the experiment with MOLT-4 leukemia; 53.7% in the experiment on SR leukemia; 35.5% in the experiment with RPMI-8226 leukemia; 76.6% in the experiment on OVCAR-8 ovarian. For the same compound, the growth was 75.5% in the experiment with OVCAR-5 ovarian; 60.7% with OVCAR-4 ovarian; 88.2% with SK-OV-3 ovarian; 69.7% with IGROV1 ovarian; 53.2% with OVCAR-3 ovarian; 86.7% in the experiment on HS 578T breast. Further, in the experiment on NCI/ADR-RES ovarian, the growth was 89.9%.
Turning to `N#C/C(=C\c1ccc(Br)cc1)n1nnc2cc(F)c(F)cc21`, the growth is 29.5% in the experiment on SK-MEL-2 melanoma; 69.8% in the experiment with EKVX NSCLC; 17% in the experiment on SN12C renal; 33.9% in the experiment with UO-31 renal; 32.1% in the experiment with TK-10 renal; 24% in the experiment with ACHN renal. The growth was 22.9% in the experiment on CAKI-1 renal; 26.8% in the experiment with A498 renal; 1.95% (active) with MOLT-4 leukemia; 6.06% (active) with SR leukemia; 0% (active) in the experiment on RPMI-8226 leukemia; 8.14% (active) with OVCAR-8 ovarian. The growth with OVCAR-5 ovarian was 3.24% (active); in the experiment on OVCAR-4 ovarian, 29.8%; in the experiment on SK-OV-3 ovarian it was 62.5%; in the experiment with IGROV1 ovarian, 6.79% (active); in the experiment on OVCAR-3 ovarian, 2.19% (active); in the experiment on HS 578T breast, 56.1%. In addition, the growth with NCI/ADR-RES ovarian was 1.66% (active).
Consider `COc1ccc2[nH]c(O)c(/C=c3/cc4c(c(-c5ccc(F)c(OC)c5)n3)=Nc3ccccc3-4)c2c1`, for which the growth was 96.3% with SK-MEL-2 melanoma; 89.5% in the experiment on EKVX NSCLC; 88.6% in the experiment on SN12C renal; 74.7% in the experiment on UO-31 renal; 87.2% with TK-10 renal; 52.2% in the experiment on ACHN renal. Besides, the growth in the experiment on CAKI-1 renal was 88.3%; in the experiment on A498 renal, 69.6%; in the experiment with MOLT-4 leukemia, 1.77% (active); with SR leukemia, 2.4% (active); in the experiment on RPMI-8226 leukemia, -20.4% (active); in the experiment with OVCAR-8 ovarian it was 60.4%. Also, the growth in the experiment with OVCAR-5 ovarian was 93.9%; with OVCAR-4 ovarian, 6.42% (active); in the experiment on SK-OV-3 ovarian, 107%; in the experiment with IGROV1 ovarian, 84.6%; in the experiment with OVCAR-3 ovarian, -34.4% (active); with HS 578T breast it was 84.7%. Also, the growth in the experiment on NCI/ADR-RES ovarian is 32.7%.
With `Cc1ccc(CCC(=O)Nc2ncc(Cc3cc(Cl)ccc3Cl)s2)o1`, the growth with SK-MEL-2 melanoma was 65%; in the experiment on EKVX NSCLC, 41%; in the experiment on SN12C renal, 23.4%; in the experiment on UO-31 renal it was 32%; with TK-10 renal it was 57%; with ACHN renal it was 28.8%. Besides, the growth is 26.2% in the experiment on CAKI-1 renal; 6.53% (active) in the experiment on A498 renal; 14% with MOLT-4 leukemia; 16.2% in the experiment on SR leukemia; 19.9% in the experiment on RPMI-8226 leukemia; 11.8% in the experiment on OVCAR-8 ovarian. Moreover, the growth is 23.2% in the experiment on OVCAR-5 ovarian; 43.3% in the experiment on OVCAR-4 ovarian; 33.1% with SK-OV-3 ovarian; 17% in the experiment with IGROV1 ovarian; -0.778% (active) in the experiment on OVCAR-3 ovarian; 9.73% (active) in the experiment on HS 578T breast. The growth with NCI/ADR-RES ovarian was -4.35% (active).
Take `Oc1c(CN2CCCC2)cc(COCc2ccc(Br)cc2)c2cccnc12`: the growth was -18% (active) in the experiment on SK-MEL-2 melanoma; 27.5% in the experiment on EKVX NSCLC; 12% with SN12C renal; -13.9% (active) in the experiment on UO-31 renal; 7.24% (active) with TK-10 renal; 0.47% (active) in the experiment on ACHN renal. Moreover, the growth with CAKI-1 renal is 1.4% (active); in the experiment on A498 renal it was -1.12% (active); in the experiment on MOLT-4 leukemia, -8.18% (active); with SR leukemia, 3.12% (active); with RPMI-8226 leukemia, 1% (active); in the experiment with OVCAR-8 ovarian, -27% (active). Besides, the growth was 29.6% with OVCAR-5 ovarian; -5.71% (active) in the experiment with OVCAR-4 ovarian; -17.4% (active) with SK-OV-3 ovarian; -6.09% (active) in the experiment with IGROV1 ovarian; -4.02% (active) in the experiment on OVCAR-3 ovarian; 45.2% in the experiment on HS 578T breast. In addition, the growth in the experiment with NCI/ADR-RES ovarian is -40.9% (active).
As for `COc1cc(N=Nc2cc(Cc3ccc(N(C)C)cc3)c(N)cc2N(C)C)c2ncccc2c1`, the growth in the experiment on SK-MEL-2 melanoma is 29.4%; in the experiment with EKVX NSCLC it was 8.8% (active); in the experiment with SN12C renal, 31.2%; in the experiment with UO-31 renal it was -12.6% (active); in the experiment with TK-10 renal, 32.3%; with ACHN renal, -58.5% (active). Besides, the growth is 13.5% in the experiment on CAKI-1 renal; -8.31% (active) in the experiment with A498 renal; -13.2% (active) in the experiment on MOLT-4 leukemia; -13.5% (active) with SR leukemia; -53.4% (active) in the experiment with RPMI-8226 leukemia; -37% (active) with OVCAR-8 ovarian. The growth in the experiment with OVCAR-5 ovarian was 42.8%; in the experiment with OVCAR-4 ovarian, -48.9% (active); with SK-OV-3 ovarian, -0.131% (active); in the experiment on IGROV1 ovarian, 7.41% (active); in the experiment on OVCAR-3 ovarian, -28.7% (active); in the experiment with HS 578T breast it was 18.3%. Also, the growth with NCI/ADR-RES ovarian was -17.8% (active).
As to `COC(=O)[C@H](CSC)N(C)C(=O)[C@@H]1CSSC[C@@H](NC(=O)c2nc3ccccc3cc2O)C(=O)NCC(=O)N1C`, the growth in the experiment with SK-MEL-2 melanoma is 61.3%; in the experiment with EKVX NSCLC, 82.8%; in the experiment on SN12C renal, 66.5%; in the experiment with UO-31 renal, 71.9%; with TK-10 renal, 88.4%; in the experiment with ACHN renal it was 88%. Moreover, the growth in the experiment on CAKI-1 renal was 104%; in the experiment with A498 renal, 102%; in the experiment with MOLT-4 leukemia, 23.8%; with SR leukemia it was 28.6%; in the experiment on RPMI-8226 leukemia, 85.2%; in the experiment with OVCAR-8 ovarian, 90.2%. Also, the growth in the experiment on OVCAR-5 ovarian is 128%; in the experiment with OVCAR-4 ovarian, 103%; in the experiment with SK-OV-3 ovarian, 91.6%; with IGROV1 ovarian, 95.8%; in the experiment with OVCAR-3 ovarian, 58.2%; in the experiment with HS 578T breast, 90.9%. For the same compound, the growth with NCI/ADR-RES ovarian was 104%.
As to `CC1CC2Oc3ccc(Cl)cc3C(=O)N2O1` (stereo not given), the growth in the experiment on SK-MEL-2 melanoma was 98.6%; with EKVX NSCLC, 109%; in the experiment with SN12C renal, 105%; in the experiment with UO-31 renal it was 92.9%; in the experiment on TK-10 renal, 96.8%; with ACHN renal, 102%. For the same compound, the growth with CAKI-1 renal is 97.1%; with A498 renal, 86.9%; in the experiment on MOLT-4 leukemia, 105%; in the experiment with SR leukemia, 98.2%; with RPMI-8226 leukemia, 91.1%; in the experiment with OVCAR-8 ovarian, 107%. In addition, the growth was 98.7% in the experiment on OVCAR-5 ovarian; 117% in the experiment with OVCAR-4 ovarian; 100% in the experiment with SK-OV-3 ovarian; 125% with IGROV1 ovarian; 114% in the experiment with OVCAR-3 ovarian; 102% in the experiment with HS 578T breast. Also, the growth in the experiment on NCI/ADR-RES ovarian was 107%.
